# Results filed as inconclusive are left out. Where a call stands in place of a potency, no number is given. Calls of active or inactive are those of the source. Calls come from the whole dose curve; as a rule, active = well fitted inhibition curve with a large enough effect; inconclusive = small, poorly fitted or top-dose-only effect; inactive = flat fitted curve, though single readings scatter.
# Test system: Zika virus NS2B-NS3 protease
# Test: Primary screen GU AMC qHTS for Zika virus inhibitors (AID 1347154); note: nearly all actives have a fitted effect of over 70% in size
# Settings: Zika NS2B-NS3 unlinked protease, AMC fluorogenic substrate; series mostly up to 54.1 µM
# Outline: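 Unlinked Zika NS2B hydrophilic domain–NS3 protease complex at 25 nM in 10 mM Tris-HCl pH 8.0, 0.01% Tween 20, with an AMC peptide substrate. Fluorescence change (340/450 nm) over 15 min at room temperature, normalized to controls, fitted to 4-parameter Hill.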
# Potency is the fitted concentration of half-maximal effect.
row,Compound,Potency
1,CC(=O)N[C@@H](CS)C(=O)O,inactive
2,C[N+](C)(C)CC(=O)O,inactive
3,CC(C)C(C)C=CC(C)C1CCC2C3=CC=C4CC(O)CCC4(C)C3CCC21C (configuration not stated),inactive
4,CC(=O)O[C@]1(C(C)=O)CC[C@@H]2[C@@H]3C[C@H](C)C4=CC(=O)CC[C@]4(C)[C@H]3CC[C@@]21C,inactive
5,C[C@@H]1CCN(C(=O)CC#N)C[C@H]1N(C)c1ncnc2[nH]ccc12,inactive
6,O=c1cc(-c2cccc3c2Sc2ccccc2S3)oc(N2CCOCC2)c1,inactive
7,C[C@]12CCC3c4ccc(O)cc4CCC3C1CCC2=O (some centres not stated),inactive
8,CC=CCC(C)C(O)C1C(=O)NC(CC)C(=O)N(C)CC(=O)N(C)C(CC(C)C)C(=O)NC(C(C)C)C(=O)N(C)C(CC(C)C)C(=O)NC(C)C(=O)NC(C)C(=O)N(C)C(CC(C)C)C(=O)N(C)C(CC(C)C)C(=O)N(C)C(C(C)C)C(=O)N1C (configuration not stated),inactive
9,O=C(O)c1ccc(-c2cc3cccnc3c(-c3ccc4nonc4c3)n2)cc1,inactive
10,N[C@@]1(C(=O)O)CS(=O)(=O)[C@H]2[C@H](C(=O)O)[C@H]21,inactive
11,N#C[C@H]1C[C@H]2C[C@@H]2N1C(=O)[C@@H](N)C12CC3CC(CC(O)(C3)C1)C2,inactive
12,NC1=N[C@@]2(c3cc(NC(=O)c4ccc(F)cn4)ccc3F)COC[C@@H]2CS1,inactive
13,O=C(O)c1cc(O)c2c(c1)C(=O)c1cccc(O)c1C2=O,24.8 µM (active)
14,CCN(CC)CCOc1ccc(C(=C(Cl)c2ccccc2)c2ccccc2)cc1,inactive
15,CC(=O)Oc1cc2c(s1)CCN(C(C(=O)C1CC1)c1ccccc1F)C2 (configuration not stated),inactive
16,O=C1c2ccccc2-[n+]2ccc3c([nH]c4ccccc43)c21,inactive
17,Cc1ccc(/C=N/NC(=O)c2ccccc2Oc2ccccc2)o1,inactive
18,CCNc1cc(NC2CCC(O)CC2)nc(Nc2ccc3c(ccn3Cc3ccccc3)c2)n1 (configuration not stated),inactive
19,N[C@H](CSC(c1ccccc1)(c1ccccc1)c1ccccc1)C(=O)O,inactive

row,Compound,Potency
1,NC1CCC(Nc2nc(Nc3ccc(C(=O)N4CCCCC4)cc3)c3ncn(-c4cccc(F)c4)c3n2)CC1 (configuration not stated),inactive
2,Nc1ncnc2c1nc(Cl)n2[C@@H]1O[C@H](CO)[C@@H](O)[C@@H]1O,inactive
3,O=C(O)C=Cc1ccc(O)c(O)c1,inactive
4,COc1ccc(-c2oc3c(CC=C(C)C)c(OC4O[C@H](CO)[C@@H](O)[C@H](O)[C@@H]4O)cc(O)c3c(=O)c2OC2O[C@@H](C)[C@H](O)[C@@H](O)[C@@H]2O)cc1 (some centres not stated),inactive
5,CC(C)C[C@H](CC(=O)O)C(=O)N[C@@H](Cc1c[nH]c2ccccc12)C(=O)N[C@@H](C)c1ccccc1,inactive
6,COc1ccc2c3c1OC1C[C@@H](O)C=C[C@@]31CCN(C)C2 (some centres not stated),inactive
7,O=c1ccn([C@@H]2O[C@H](CO)[C@H](O)[C@H]2O)c(=O)[nH]1,inactive
8,CC[C@H]1OC(=O)[C@H](C)[C@@H](O[C@H]2C[C@@](C)(OC)[C@@H](O)[C@H](C)O2)[C@H](C)[C@@H](O[C@@H]2O[C@H](C)C[C@H](N(C)C)[C@@H]2O)[C@](C)(O)C[C@@H](C)CN(C)[C@H](C)[C@@H](O)[C@]1(C)O,inactive
9,c1ccc2c(Cc3c[nH]c4ccccc34)c[nH]c2c1,inactive
10,O=C1C(Cl)=C(NCCN2CCOCC2)C(=O)c2ncccc21,inactive
11,NC(=O)[C@@H](CCC(F)(F)F)N(Cc1ccc(-c2ncon2)cc1F)S(=O)(=O)c1ccc(Cl)cc1,inactive
12,CC(=O)OC1C(C)OC(Oc2c(-c3ccc(O)cc3)oc3cc(O)cc(O)c3c2=O)C(O)C1OC(C)=O (configuration not stated),inactive
13,O=C1NC(=O)C(=Cc2ccc3c(c2)OC(F)(F)O3)S1,inactive
14,c1cc(-c2sc(-c3ccncc3)c(-c3ccncc3)c2-c2ccncc2)ccn1,inactive
15,Cc1nnc(C(C)C)n1C1C[C@H]2CC[C@@H](C1)N2CC[C@H](NC(=O)C1CCC(F)(F)CC1)c1ccccc1 (some centres not stated),inactive
16,CO[C@H]1C[C@@H]2CC[C@@H](C)[C@@](O)(O2)C(=O)C(=O)N2CCCC[C@@H]2C(=O)O[C@H]([C@H](C)C[C@@H]2CC[C@H](OCCO)[C@H](OC)C2)CC(=O)[C@H](C)C=C(C)[C@@H](O)[C@@H](OC)C(=O)[C@H](C)C[C@H](C)C=CC=CC=C1C,inactive
17,Cc1ccc(C(C)(O)c2nc3ccccc3s2)c(C)c1 (configuration not stated),inactive
18,CC1(C)CCC[C@@]2(C)[C@@H]1CC[C@@]1(C)OC(=O)C[C@H]21,inactive

# — PubChem BioAssay (NCATS)
